Experimental data from PubChem BioAssay (EPA / NIEHS).
Calls of active or inactive are those of the source. How the source made its calls: active means hit-call score of the fitted dose curve at least 0.9, where 1 is the maximum; inactive means score below 0.9.

Experiments:
[1] = ATG_CRE_CIS: Attagene CIS-FACTORIAL HepG2 Assay for human cAMP Responsive Element (CRE) binding protein 3 (AID 2282926); details: HepG2 CRE cis-reporter, Attagene multiplexed mRNA; actives raise or lower the signal
Procedure, shortened: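 Cells carrying cis-regulated reporter constructs respond through their own endogenous factors. After 24 h treatment, RNA is reverse-transcribed, amplified, labelled and sized by capillary electrophoresis; up- and down-regulation are both scored against vehicle.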

[2] = target: CCAAT/enhancer-binding protein beta (Homo sapiens) (UniProt P17676); test: ATG_C_EBP_CIS: Attagene CIS-FACTORIAL HepG2 Assay for human CCAAT/Enhancer Binding Protein (C/EBP) beta (AID 2282927); details: HepG2 Attagene cis-factorial transcription factor reporter; actives raise or lower the signal
Procedure, shortened: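 HepG2 transiently transfected with multiplexed reporter units under cis-regulatory promoters reporting endogenous C/EBPb activity. After 24 h exposure, reporter mRNA assayed by RT-PCR, fluorescent labelling, HpaI digestion and capillary electrophoresis; bidirectional fitting versus DMSO.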

[3] = ATG_CMV_CIS: Attagene CIS-FACTORIAL HepG2 Assay for human CMV (Internal Marker) (AID 2282928); details: HepG2 CMV promoter reporter, transcription factor profiling; actives raise or lower the signal;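 further: endpoint acts as a background internal control marker rather than a target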
Procedure, shortened: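 Fluorescence intensity of RT-PCR-derived reporter fragments, resolved by capillary electrophoresis, gives the signal. HepG2 liver cells bearing transfected cis-element reporters were treated 24 h; activity in either direction was fit relative to DMSO-treated controls.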

[4] = ATG_DR4_LXR_CIS: Attagene CIS-FACTORIAL HepG2 Assay for human Liver X Receptor (LXR), DR4 submotif (AID 2282929); details: HepG2 Attagene DR4 cis-reporter, mRNA transcription; actives raise or lower the signal
Procedure, shortened: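 HepG2 cells transiently transfected with cis-promoter-driven multiplexed reporter units (DR4 element) were dosed for 24 h. Reporter mRNA was quantified by RT-PCR, fluorescent primer extension, HpaI digestion and capillary electrophoresis; bidirectional fitting versus DMSO baseline.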

[5] = target: Aryl hydrocarbon receptor (Homo sapiens) (UniProt P35869); test: ATG_Ahr_CIS: Attagene CIS-FACTORIAL HepG2 Assay for human Aryl Hydrocarbon Receptor (Ahr) (AID 2282930); details: HepG2 AhR cis-factorial reporter transcription; actives raise or lower the signal
Procedure, shortened: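 HepG2 cells transiently transfected with cis-element-driven multiplexed reporter units; endogenous AhR activity read as reporter mRNA 24 h after dosing, via RT-PCR, 6-FAM labelling, HpaI digestion and capillary electrophoresis. Bidirectional fit relative to DMSO.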

[6] = ATG_AP_1_CIS: Attagene CIS-FACTORIAL HepG2 Assay for human Activator Protein 1 (AP-1) (AID 2282931); details: HepG2 Attagene cis-factorial AP-1 reporter mRNA; actives raise or lower the signal
Procedure, shortened: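 HepG2 cells transiently transfected with cis-element-driven multiplex reporter units; 24 h compound exposure. Reporter mRNA quantified by RT-PCR, FAM-labelled fragments resolved by capillary electrophoresis; bidirectional fit versus DMSO baseline.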

[7] = ATG_AP_2_CIS: Attagene CIS-FACTORIAL HepG2 Assay for human Activator Protein 2 (AP-2) (AID 2282932); details: HepG2 AP-2 cis-reporter, Attagene transcription factor profiling; actives raise or lower the signal
Procedure, shortened: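 Liver-derived HepG2 line, cis-reporter system measuring endogenous factors; 24 h dosing; reporter mRNA detected by fluorescent RT-PCR and capillary electrophoresis.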

[8] = ATG_BRE_CIS: Attagene CIS-FACTORIAL HepG2 Assay for human Bone Morphogenetic Protein (BMP) Response Element (BRE) (AID 2282933); details: HepG2 BMP response element reporter, Attagene transcription factor profiling; actives raise or lower the signal
Procedure, shortened: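 HepG2 cells transiently transfected with multiplexed cis-element reporter units were dosed with chemical for 24 h. Reporter mRNA was measured by RT-PCR with fluorescent labelling, HpaI digestion and capillary electrophoresis; bidirectional fitting relative to DMSO.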

[9] = target: Retinoic acid receptor alpha (Homo sapiens) (UniProt P10276); test: ATG_DR5_RAR_CIS: Attagene CIS-FACTORIAL HepG2 Assay for human Retinoic Acid Receptor Alpha (RARE), DR5 submotif (AID 2282934); details: HepG2 Attagene cis-factorial RARE DR5 reporter, mRNA; actives raise or lower the signal;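 on AC50: reporter responds to endogenous RAR alpha beta and gamma in HepG2 not RARA alone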
Procedure, shortened: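 HepG2 cells transiently transfected with multiplexed reporter units; DR5 cis-element drives reporter through endogenous transcription factors. After 24 h dosing, reporter mRNA quantified by RT-PCR, fluorescent labeling, HpaI digestion and capillary electrophoresis; bidirectional fitting versus DMSO.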

[10] = target: Transcription factor E2F1 (Homo sapiens) (UniProt Q01094); test: ATG_E2F_CIS: Attagene CIS-FACTORIAL HepG2 Assay for human E2F Transcription Factor 1 (AID 2282935); details: HepG2 Attagene cis-reporter, E2F reporter RNA transcripts; actives raise or lower the signal
Procedure, shortened: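 Liver-derived HepG2 cells expressing transfected promoter-driven reporter units received test chemical for 24 hours. Signal gains or losses were fitted bidirectionally against DMSO.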

Measured: AC50

CCAAT/enhancer-binding protein beta (Homo sapiens), sequence (P17676 whole entry, looked up): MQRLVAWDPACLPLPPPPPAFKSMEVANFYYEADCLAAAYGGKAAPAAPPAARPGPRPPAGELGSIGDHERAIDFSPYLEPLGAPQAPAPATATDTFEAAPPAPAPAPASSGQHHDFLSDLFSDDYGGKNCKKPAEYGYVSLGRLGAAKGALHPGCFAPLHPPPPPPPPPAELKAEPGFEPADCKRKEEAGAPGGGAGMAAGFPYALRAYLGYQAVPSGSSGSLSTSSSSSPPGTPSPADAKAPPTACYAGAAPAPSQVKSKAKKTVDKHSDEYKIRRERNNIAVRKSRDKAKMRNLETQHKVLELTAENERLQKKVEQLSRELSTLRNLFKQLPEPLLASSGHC
Aryl hydrocarbon receptor (Homo sapiens), sequence (P35869 whole entry, looked up): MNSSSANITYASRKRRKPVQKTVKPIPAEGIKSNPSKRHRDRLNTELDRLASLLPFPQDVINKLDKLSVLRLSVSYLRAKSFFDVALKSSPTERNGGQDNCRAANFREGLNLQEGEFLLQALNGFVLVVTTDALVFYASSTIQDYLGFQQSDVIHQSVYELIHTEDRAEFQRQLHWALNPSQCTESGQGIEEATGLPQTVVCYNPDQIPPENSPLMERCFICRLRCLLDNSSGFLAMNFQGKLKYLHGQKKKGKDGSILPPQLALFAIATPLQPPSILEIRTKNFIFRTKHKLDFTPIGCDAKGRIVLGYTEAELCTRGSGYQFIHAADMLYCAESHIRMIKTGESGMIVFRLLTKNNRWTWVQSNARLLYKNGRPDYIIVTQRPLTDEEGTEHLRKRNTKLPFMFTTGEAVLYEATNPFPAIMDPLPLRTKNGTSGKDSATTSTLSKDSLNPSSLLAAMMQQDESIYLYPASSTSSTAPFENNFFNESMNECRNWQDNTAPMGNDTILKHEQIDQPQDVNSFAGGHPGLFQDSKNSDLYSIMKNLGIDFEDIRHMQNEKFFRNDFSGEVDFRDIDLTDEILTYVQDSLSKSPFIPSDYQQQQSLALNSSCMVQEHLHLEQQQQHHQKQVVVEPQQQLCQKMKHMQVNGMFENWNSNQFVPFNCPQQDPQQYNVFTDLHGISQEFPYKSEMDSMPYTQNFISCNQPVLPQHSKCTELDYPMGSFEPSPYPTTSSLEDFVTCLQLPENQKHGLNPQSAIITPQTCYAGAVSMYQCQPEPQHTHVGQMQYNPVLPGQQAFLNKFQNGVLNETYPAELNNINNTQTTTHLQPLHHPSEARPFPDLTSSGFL
Retinoic acid receptor alpha (Homo sapiens), sequence (P10276 whole entry, looked up): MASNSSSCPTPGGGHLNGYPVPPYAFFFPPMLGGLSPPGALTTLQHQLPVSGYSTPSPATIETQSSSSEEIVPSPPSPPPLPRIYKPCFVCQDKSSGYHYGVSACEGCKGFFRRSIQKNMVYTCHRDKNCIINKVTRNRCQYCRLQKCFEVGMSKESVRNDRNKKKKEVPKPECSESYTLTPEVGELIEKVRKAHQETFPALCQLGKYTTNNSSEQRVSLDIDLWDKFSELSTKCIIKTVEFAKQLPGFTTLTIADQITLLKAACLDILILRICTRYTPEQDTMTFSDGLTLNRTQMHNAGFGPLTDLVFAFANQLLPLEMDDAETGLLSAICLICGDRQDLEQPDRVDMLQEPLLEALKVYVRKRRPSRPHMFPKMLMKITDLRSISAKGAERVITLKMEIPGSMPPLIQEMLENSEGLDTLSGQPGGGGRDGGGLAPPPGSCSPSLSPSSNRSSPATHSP
Transcription factor E2F1 (Homo sapiens), sequence (Q01094 whole entry, looked up): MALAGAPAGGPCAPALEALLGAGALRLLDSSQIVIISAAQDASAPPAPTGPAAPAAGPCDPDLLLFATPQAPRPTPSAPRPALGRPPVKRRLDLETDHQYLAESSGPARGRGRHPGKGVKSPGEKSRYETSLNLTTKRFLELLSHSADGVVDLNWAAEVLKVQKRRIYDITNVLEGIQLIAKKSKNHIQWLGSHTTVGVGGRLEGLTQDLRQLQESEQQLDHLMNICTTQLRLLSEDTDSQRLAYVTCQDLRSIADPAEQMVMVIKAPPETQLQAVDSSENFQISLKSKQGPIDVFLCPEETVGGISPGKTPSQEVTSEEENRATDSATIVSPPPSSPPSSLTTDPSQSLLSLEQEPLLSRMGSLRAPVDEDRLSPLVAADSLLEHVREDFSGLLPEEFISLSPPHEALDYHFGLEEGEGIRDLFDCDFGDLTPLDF

CC(=O)OC[C@H]1O[C@@](COC(C)=O)(O[C@H]2O[C@H](COC(C)=O)[C@@H](OC(C)=O)[C@H](OC(C)=O)[C@H]2OC(C)=O)[C@@H](OC(C)=O)[C@@H]1OC(C)=O
active: [5] 53 µM
inactive: all other assays above

CCCCCCCCO
active: [9] 25.3 µM
inactive: all other assays above

O=C1OC(=O)C2C3C=CC(C3)C12 (stereo unspecified)
inactive: all assays above

CCCCCCCCCCCCCCCO
active: [3] 56.6 µM | [4] 57.7 µM
inactive: all other assays above

C1=CCCC=CCCC=CCC1
active: [3] 135 µM | [4] 100 µM | [6] 161 µM
inactive: all other assays above

Cn1cnc([N+](=O)[O-])c1Sc1ncnc2nc[nH]c12
active: [3] 35.3 µM | [6] 28.1 µM
inactive: all other assays above

CCOC(=O)c1ccc(C2CCC(NC[C@H](O)COc3ccc(O)c(NS(C)(=O)=O)c3)CC2)cc1 (stereo partly specified)
active: [1] 51.8 µM | [2] 51.1 µM | [4] 60 µM | [6] 51.5 µM | [9] 51.4 µM
inactive: [3] | [5] | [7] | [8] | [10]

Clc1nc(Cl)c(Cl)c(Cl)c1Cl
inactive: all assays above

CC(C)c1cccc(C(C)C)c1N1C(=O)c2ccc(O)cc2C1=O
active: [1] 56 µM | [4] 12.1 µM | [6] 24.1 µM | [9] 5.9 µM
not listed: [8]
inactive: all other assays above

O=C1CCCCCN1
inactive: all assays above

NC(=O)NO
active: [5] 100 µM
not listed: [8]
inactive: all other assays above

CC(C)CC(C)(O)C#CC(C)(O)CC(C)C (stereo unspecified)
inactive: all assays above

CC(C)=CCCC(C)=CC=O
active: [1] 162 µM | [4] 183 µM | [5] 78.9 µM | [6] 137 µM | [8] 139 µM
inactive: all other assays above

C=CCCCCCCCCC(=O)O
inactive: all assays above

CCC(C)(C)C(=O)O[C@H]1C[C@@H](C)C=C2C=C[C@H](C)[C@H](CC[C@@H]3C[C@@H](O)CC(=O)O3)[C@H]21
inactive: all assays above

CCOCCO
inactive: all assays above

O=C1CCC(N2C(=O)c3ccccc3C2=O)C(=O)N1 (stereo unspecified)
inactive: all assays above

Cn1c(=O)cc(Oc2ccc(F)cc2F)c2cnc(NCC(C)(C)O)nc21
not listed: [9]
inactive: all other assays above

COc1ccc(-n2nc(C(F)F)cc2-c2ccc(S(C)=O)cc2)cc1 (stereo unspecified)
active: [3] 5.24 µM
inactive: all other assays above

Cc1ccc(C)c(O)c1
not listed: [8]
inactive: all other assays above

Nc1ccc(Nc2ccccc2)cc1
active: [3] 36.7 µM
inactive: all other assays above
